# HT1080NT lethal: kills 2HG-producing HT-1080-NT fibrosarcoma cells; Potency, µM (doses to about 46.1 µM), without a hit: at the highest dose activity, negative = less viability, hits mostly cytotoxic; HT-1080-NT fibrosarcoma viability, CellTiter-Glo ATP luminescence, 48 h; 360,000 tested, 1.6% active;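 further: NT is the 2HG producing partner of a matched IDH1 knockdown line; potency means the concentration at half of the fitted maximal effect; 0% = DMSO-treated cells and -100% = media-only wells without cells; nearly all actives have a fitted effect of over 55% in size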
#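 Viability of the 2HG-overproducing fibrosarcoma line after 48 hours of compound exposure at 37 degrees C was determined by luminescence with CellTiter-Glo, and concentration-effect curves were then fitted and categorized.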
# IL1B secr inh: inflammasome signaling inhibition, IL-1 beta readout | THP-1 LPS/ATP IL-1B secretion, AlphaLISA, 16 h; hits give low values | 360,000 tested, 4.7% active | activity change, % at 57.5 µM; in the data active means activity change below about -50%; inconclusive means mostly about -30% to -49%
#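 Secreted IL-1B measured by AlphaLISA bead assay after 16 h compound exposure of THP-1 cells; compounds (final up to 57.5 uM) added 1 h before LPS (250 ng/mL) and ATP (1.25 mM) stimulation; lower signal means less secretion.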
# TDP1 cell noCPT: qHTS for Inhibitors of human tyrosyl-DNA phosphodiesterase 1 (TDP1): qHTS in cells in absence of CPT; DT40 Tdp1-/- hTDP1 cells, no CPT, ATP luminescence, 48 h; Potency, µM (highest dose often 46.2 µM), without a hit: top-dose activity change, negative = growth inhibition, usual class: inhibitors; 420,000 tested, 15% active; further: potency means the concentration at half of the fitted maximal effect; nearly all actives have a fitted effect of over 55% in size
#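 Luminescent ATP content (CellTiter-Glo) served as the growth readout. Knockout chicken DT40 cells expressing human TDP1 were exposed to compounds without camptothecin for a minimum 48 hr at 37 °C.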
# ELG1 DNA repair: inhibitors of ELG1-dependent DNA repair in HEK293T cells. HEK293T ELG1-luciferase reporter, luminescence, 16 h; DNA damage induced by 5-fluorouridine. Potency, µM (series often up to 46.1 µM), without a hit: at the highest dose activity change, negative = inhibition, actives largely listed as inhibitors. 330,000 tested, 2.3% active. AID 504467; further: potency means the concentration at half of the fitted maximal effect; nearly all actives have a fitted effect of over 55% in size
#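 In this reporter screen, reduction of luminescence relative to DMSO vehicle indicated activity. Compounds and 5-fluorouridine were added together to 2,000 cells per well, incubated for 16 hr at 37 °C, then developed with ONE-Glo.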
# HT1080 IDH1KD tx: HT-1080 IDH1 knockdown cell toxicity (counter line); 360,000 tested, 2% active; HT-1080 IDH1 knockdown viability, ATP luminescence, 48 h; AID 686971; Potency, µM (titrated, usually from 46.1 µM), inactives show at the top dose activity, negative = toxicity, hits mostly cytotoxic;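 further: potency means the concentration at half of the fitted maximal effect; 0% = DMSO wells and -100% = cell-free medium wells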
#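 Knockdown cells (IDH1KD HT-1080) received compounds 2 h after plating at 750 cells/well and were kept 48 h at 37 °C in 5% FBS RPMI. A CellTiter-Glo luminescence read gave % activity for curve fitting.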
# TDP1 cell CPT: DT40-hTDP1 cell growth loss with CPT. Potency, µM (titrated, usually from 46.2 µM), inactives show at the top dose activity change, negative = growth inhibition, hits mostly inhibitors. 420,000 tested, 12% active. chicken DT40 Tdp1-/-;hTDP1 cells + 20 nM CPT, ATP luminescence, 48 h; further: potency means the concentration at half of the fitted maximal effect; nearly all actives have a fitted effect of over 55% in size
#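 Cell growth measured by CellTiter-Glo luminescence after a minimum 48 h, 37 C compound exposure with 20 nM CPT in Tdp1-knockout DT40 cells stably expressing hTDP1, seeded 400/well; qHTS titration format.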
# Active calls of the source: *; i = inactive; ? = inconclusive; nt = not tested or not shown. Only some compounds are listed: those with a hit (about 19% of all), similar ones and a draw of the others. Unless noted, the call rests on the fitted dose curve; in most records, active means well fitted curve in the direction sought with a large enough effect; inconclusive means small, poorly fitted or top-dose-only effect, or another doubt; inactive means no such curve, though single readings can be large; an effect the other way counts as inactive or inconclusive. Unless noted, on the % scale 0 is the no-effect control and ±100 the full control effect.
SMILES,HT1080NT lethal,IL1B secr inh,TDP1 cell noCPT,ELG1 DNA repair,HT1080 IDH1KD tx,TDP1 cell CPT
CC(C)c1csc(CN2CCC(n3nccc3NC(=O)Cc3ccccc3)CC2)n1,2.6%,i,25.9µM*,-3.0%,-3.5%,?
CN(CC(=O)Nc1ccc(Cl)c(C(F)(F)F)c1)C(=O)C1CC(=O)N(C2CCCC2)C1 (stereo not drawn),-12.4%,?,?,?,-21.4%,?
O=c1c2cc(F)ccc2sn1-c1ccccc1Cl,?,-104.5*,2.31µM*,nt,?,2.59µM*
CSc1cccc(NC(=O)C2CCCN2S(=O)(=O)c2ccc(Br)s2)c1 (stereo not drawn),?,0.0,23.1µM*,?,?,?
Cc1ccc(Cn2c(SCc3ccc(C(=O)N4CCCCCC4)cc3)nc3ccncc32)cc1,nt,nt,20.6µM*,nt,nt,?
O=C(COC(=O)Cc1ccc(S(=O)(=O)N2CCCCC2)s1)Nc1ccc2c(c1)OCO2,6.6%,4.6,3.4%,-4.9%,-1.8%,4.8%
CC(C)[C@H]1COCCS(=O)(=O)N1Cc1cccc(Cl)c1,13.1%,17.5,11.2µM*,0.0%,8.1%,?
CCN1CCN(C(=O)c2ccc3c(c2)N(Cc2cc(C)ccc2C)C(=O)c2ccccc2S3(=O)=O)CC1,nt,nt,-26.9%,nt,nt,-2.7%
FC(F)(F)c1ccc(-c2noc(CN3CCCN(C4CCCCC4)CC3)n2)cc1,3.6%,?,20.6µM*,-14.8%,7.7%,20.6µM*
CC(=O)N(c1ccc(Cl)cc1)C1SC(=O)N(c2ccccc2)C1=O (stereo not drawn),15.9%,nt,?,nt,18.5%,-5.6%
COc1ccccc1OC(=O)CCN1c2ccccc2Sc2ccccc21,2.3%,2.8,-17.6%,2.8%,5.8%,0.3%
Cn1c(=O)c2c(nc(NCCOc3ccc(C(C)(C)C)cc3)n2C)n(C)c1=O,1.5%,23.6,1.84µM*,-17.9%,-5.5%,1.46µM*
CCN(C(=O)COC(=O)c1cccs1)c1c(N)n(Cc2ccccc2)c(=O)[nH]c1=O,-1.2%,3.9,12.0%,4.8%,0.0%,22.8%
O=C(Nc1ccccc1)c1cc(C2CCCCN2C(=O)CCCc2ccccc2)on1 (stereo not drawn),16.0%,-24.0,?,nt,9.3%,?
CCOC(=O)c1c(NC(=O)COc2ccc(Cl)cc2Cl)sc2c1CCCCC2,nt,nt,-16.2%,nt,nt,-4.3%
CC1=C(C(=O)N(C)C)CC(CC(=O)NCc2ccco2)C(=O)N1CCC1=CCCCC1 (stereo not drawn),5.5%,-4.6,-11.1%,nt,3.9%,-1.6%
CCc1ccccc1NS(=O)(=O)c1ccc2c(c1)CCCN2C(=O)C1CCC1,nt,nt,20.6µM*,nt,nt,?
Cc1ccc(C(=O)COC(=O)c2nc(Cl)ccc2Cl)cc1,7.4%,24.5,0.9%,-3.5%,3.7%,2.2%
COc1ccccc1NS(=O)(=O)c1ccc(C(=O)NCC(c2cccs2)N2CCOCC2)cc1 (stereo not drawn),3.3%,6.7,?,-23.5%,-2.9%,?
COC(=O)c1c(-c2cccnc2)csc1NC(=O)c1ccc2c(c1)OCO2,-7.1%,i,23.1µM*,?,10.5%,?
COc1ccc(-c2cc(C(C)=O)c(C)n2CCC(=O)Nc2ccc(C)c(Cl)c2)cc1,nt,nt,18.4µM*,nt,nt,14.6µM*
Cc1ccc2c(CC(=O)Nc3ccc(S(=O)(=O)N4CCCCC4)cc3)coc2c1C,nt,nt,14.6µM*,nt,nt,13µM*
Nc1nonc1-n1nnc(C(=O)N/N=C/c2ccc(OCc3ccccc3)cc2)c1CNc1ccccc1,?,39.0,-19.7%,25.0%,?,-24.7%

# Screening results from PubChem BioAssay.
